MITF primary: blocks human microphthalmia-associated transcription factor; O75030; actives 0.91% (n = 650,000); AID 1259374; inhibition, % at 2.6 µM; AlphaScreen MITF homodimerization, bead proximity signal; in the data active means inhibition above about 50%
Target sequence (O75030 whole entry, looked up): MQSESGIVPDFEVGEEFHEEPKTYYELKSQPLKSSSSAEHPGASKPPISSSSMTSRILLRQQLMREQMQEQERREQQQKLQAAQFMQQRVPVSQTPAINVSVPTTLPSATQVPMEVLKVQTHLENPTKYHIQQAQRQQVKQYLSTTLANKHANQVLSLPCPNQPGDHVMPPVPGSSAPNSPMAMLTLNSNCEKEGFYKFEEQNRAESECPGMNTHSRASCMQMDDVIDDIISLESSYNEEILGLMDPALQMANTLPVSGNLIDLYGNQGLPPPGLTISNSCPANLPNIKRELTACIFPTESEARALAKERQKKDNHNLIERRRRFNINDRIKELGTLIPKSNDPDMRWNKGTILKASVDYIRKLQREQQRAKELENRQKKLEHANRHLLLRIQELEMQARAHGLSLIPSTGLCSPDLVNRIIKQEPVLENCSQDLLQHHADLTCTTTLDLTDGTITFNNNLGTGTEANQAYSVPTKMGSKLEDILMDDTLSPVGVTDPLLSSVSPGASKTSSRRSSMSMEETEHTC
TEAD-YAP inh: TEAD-YAP interaction inhibition; HEK-TIYL cells, TEAD-Gal4/YAP UAS-luciferase luminescence; inhibition, % at 9.12 µM; actives 1.4% (n = 640,000); in the data active means inhibition above about 32%
FBW7 activator: activators of human E3 ligase FBW7; normalized activity (activation), % at 26.1 µM; Q969H0; AID 1259310; AlphaScreen FBW7–phospho-cyclin E peptide binding, activator screen; actives 0.13% (n = 650,000); in the data active means normalized activity above about 1.9%;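 further: purified mutant Fbw7 with reduced substrate affinity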
GPR151 ag: human GPR151 activation; activation, % at 11.2 µM; actives 1% (n = 650,000); PathHunter beta-arrestin GPR151 cells, luminescence; Q8TDV0; in the data active means activation above about 4.9%
GPR151 conf act: confirmation of human GPR151 activators. activation, % at 11.2 µM. 6,700 tested, under 10 active. shares compounds with GPR151 ag. GPR151 PathHunter beta-arrestin cells, luminescence, 90 min; % of EA-reagent control over plate median. AID 1508609;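 active means mean percent activation across replicates above the confirmation screen cutoff of 4.91%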
GPR119 ag: counter-screen for GPR151 activators: effect on human GPR119; shares compounds with GPR151 ag; GPR119 PathHunter beta-arrestin cells, luminescence, 90 min; 0 = compound-well median, 100 = enzyme-acceptor control; activation, % at 11.2 µM; actives 0.3% (n = 6,700);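 active means mean percent activation in the counterscreen above 29.09%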;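 further: counterscreen on off-target GPR119 to flag nonselective hits from the GPR151 activator screen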
Each line names hits and unclear results; the compound was inactive in the other large screens (follow-up assays come after a bar, where shown). The list is not random: actives were taken first. Their share in the collection is about 3.5%.

Cc1cccc(NC(=O)CC2S/C(=N\N=C\c3ccccc3)NC2=O)c1C (stereo unspecified)	none
COc1ccc(CN2CCC(C(=O)N3CCc4ccccc4C3)CC2)cc1	none
O=[N+]([O-])c1ccccc1/C=C/CN1CCN(CCOCCO)CC1	GPR151 ag 5.4 | GPR151 conf act inactive | GPR119 ag inactive
Cc1ccc(/C(O)=C2/C(=O)C(=O)N(CCCN3CCOCC3)C2c2ccncc2)cc1 (stereo unspecified)	none
CCOC(=O)c1c(NC(=O)c2ccc(OC)cc2OC)sc2c1CC(C)(C)NC2(C)C	GPR151 ag 5.6 | GPR151 conf act inactive | GPR119 ag inactive
COC(=O)c1c(N)sc(C(=O)Nc2ccccc2OC)c1C	none
COC(=O)Oc1c(Br)cc2sc(=O)oc2c1Br	none
CNC(=S)N1CCC(C(=O)NC(c2cccc(OC)c2)c2ccccn2)CC1 (stereo unspecified)	GPR151 ag 6.9 | GPR151 conf act inactive | GPR119 ag inactive
O=C(COC(=O)c1ccc([N+](=O)[O-])o1)Nc1cccc(C(F)(F)F)c1	none
Cc1cc(S(=O)(=O)NC2CCCCC2)ccc1OCC(=O)Nc1ccccc1F	GPR151 ag 5.0 | GPR151 conf act inactive | GPR119 ag inactive
Cc1ccc([N+](=O)[O-])cc1S(=O)(=O)Nc1cccc(-c2cn3cccnc3n2)c1	GPR151 ag 6.1 | GPR151 conf act inactive | GPR119 ag inactive
COC(=O)c1cc(Nc2cccc(F)c2)c2cccc(OC)c2n1	GPR151 ag 7.9 | GPR151 conf act inactive | GPR119 ag inactive
Cc1ccc(C(=O)NC(=S)Nc2ccccc2C(N)=O)cc1C	none
Cc1cccn2c(CNCCc3ccccn3)c(C(=O)N3CCOCC3)nc12	GPR151 ag 5.9 | GPR151 conf act inactive | GPR119 ag inactive
CC12CCC(C(=O)Nc3ccccc3C(F)(F)F)(C(=O)C1=O)C2(C)C (stereo unspecified)	GPR151 ag 6.1 | GPR151 conf act inactive | GPR119 ag inactive
CCOc1ccccc1N(CC(=O)Nc1ccccc1OC)S(C)(=O)=O	GPR151 ag 8.9 | GPR151 conf act inactive | GPR119 ag inactive
CC(=O)Nc1ccc(S(=O)(=O)Nc2nc3ccc(Br)cc3s2)cc1	none
Cc1cccc(NC(=O)CCC2CCN(C(=O)Cc3ccsc3)CC2)c1	GPR151 ag 5.2 | GPR151 conf act inactive | GPR119 ag inactive
c1ccc(Cc2c[nH]c3ccccc23)cc1	GPR151 ag 5.3 | GPR151 conf act inactive | GPR119 ag inactive
Cc1cccnc1CN1CCN(Cc2c(C(=O)N3CCCCC3)nc3sccn23)CC1	none
COc1cccc(NC(=O)CSc2nnc(C)c(=O)n2N)c1	none
CC(C)Oc1ccc(CNC(=O)Cn2c(=O)oc3ccccc32)cc1	GPR151 ag 5.3 | GPR151 conf act inactive | GPR119 ag inactive
CC(C)CCNC(=O)C1CC(=O)N(C2CCCCCC2)C1 (stereo unspecified)	GPR151 ag 10 | GPR151 conf act inactive | GPR119 ag inactive
CCC(C)c1ccccc1NC(=O)CCNC(C)=O (stereo unspecified)	none
CCOC(=O)c1c(/C=C/C(=O)c2ccccc2)ccc(OC)c1OC	none
C=CCn1c(C)cc(C(=O)COC(=O)CNC(=O)c2ccc(OCC)c(OCC)c2)c1C	GPR151 ag 9.6 | GPR151 conf act inactive | GPR119 ag inactive
COc1cc(OC)c(NC(=O)c2cn(-c3ccc(C)c(C)c3)c(=O)c3ccccc23)cc1Cl	none
Nc1c[n+]2c(n1-c1ccc(Br)cc1)CCCCC2	none
O=C(COC(=O)c1ccc([N+](=O)[O-])cc1)NCC(F)(F)F	none
COc1cccc(C(Nc2cc(C)ccn2)c2ccc3cccnc3c2O)c1 (stereo unspecified)	TEAD-YAP inh 80, GPR151 ag 5.1 | GPR151 conf act inactive | GPR119 ag inactive
COC(=O)CN(c1ccc(Cl)cc1Cl)S(C)(=O)=O	GPR151 ag 7.3 | GPR151 conf act inactive | GPR119 ag inactive
S=c1[nH]nc(COc2ccc(Cl)c(Cl)c2)n1-c1ccccc1	none
CCc1ccc(C2CC(=O)NC(SCC(=O)OC(C)C)=C2C#N)cc1 (stereo unspecified)	none
CS(=O)(=O)N(CC(=O)O)c1cc(C(F)(F)F)ccc1Cl	GPR151 ag 6.3 | GPR151 conf act inactive | GPR119 ag inactive
CCOC(=O)c1nnn(-c2ccc(OCC)cc2)c1C(=O)OCC	none
Cc1ccc(N2C(=O)SC(Nc3ccc(F)cc3)C2=O)cc1 (stereo unspecified)	GPR151 ag 5.4 | GPR151 conf act inactive | GPR119 ag inactive
CCC(C)NC(=O)c1ccc2c(=O)n(CC3CCCO3)c(=S)[nH]c2c1 (stereo unspecified)	none
O=C1Sc2ccc(S(=O)(=O)Nc3ccc(O)cc3)c3cccc1c23	none
COc1ccc(Cc2n[nH]c(=O)c3ccccc23)cc1OC	GPR151 ag 5.3 | GPR151 conf act inactive | GPR119 ag inactive
Cc1ccc(NC(=O)/C=C\C(=O)O)cc1	none
CC(C)(C)N(Cc1ccccc1)C(=O)COC(=O)c1ccc(Cl)cc1N	none
c1cc2c(cc1CN1CCN(c3nc(NC4CC4)c4ncn(C5CCCCC5)c4n3)CC1)OCO2	none
C#CCOCC1CCCN(S(=O)(=O)Cc2ccccc2)C1 (stereo unspecified)	none
CCOC(=O)c1c(NC(=O)c2ccc(C(F)(F)F)cc2)sc2c1CCCC2	none
Cc1ccc(Cn2c(CN3CCCC(C)C3)nc3c2c(=O)n(C)c(=O)n3C)cc1 (stereo unspecified)	GPR151 ag 4.9 | GPR151 conf act inactive | GPR119 ag inactive
CCn1c(SCc2cccc(Br)c2)nnc1-c1cnccn1	GPR151 ag 7.4 | GPR151 conf act inactive | GPR119 ag inactive
COC(=O)[C@@H]1CCCN1Cc1ccc2c(c1)CN(Cc1ccc3c(c1)OCCO3)CCO2	none
CCO/C(C)=C/c1oc2ccc(-c3ccccc3)cc2[n+]1CCCS(=O)(=O)O	GPR151 ag 5.6 | GPR151 conf act inactive | GPR119 ag inactive
C=CCOc1ccc(CNC2CCCC2)cc1OC	GPR151 ag 5.7 | GPR151 conf act inactive | GPR119 ag inactive
Cc1cc(N/N=C\c2ccccc2)nc(-c2ccccc2O)n1	none
Cc1[nH]c2ccccc2c1CCNC(=O)/C(=C/c1ccccc1)NC(=O)c1ccco1	GPR151 ag 6.0 | GPR151 conf act inactive | GPR119 ag inactive
COc1cc(OC)c2c(=O)c(-c3ccc4c(c3)OCO4)coc2c1	none
Cc1cccc(N2CCN(c3ncnc4c3c(-c3ccccc3)cn4-c3cccc(Cl)c3)CC2)c1C	GPR151 ag 6.1 | GPR151 conf act inactive | GPR119 ag inactive
Cc1ccc(CN2CCOc3ccc(C(C)(O)CN(C)C)cc3C2)o1 (stereo unspecified)	none
COc1ccc(-c2cc(C(=O)Nc3cnn(Cc4ccc(F)cc4)c3)no2)cc1OC	GPR151 ag 9.9 | GPR151 conf act inactive | GPR119 ag inactive

Bioassay records: PubChem, The Scripps Research Institute Molecular Screening Center
